This passage reports Potency and outcome results from PubChem BioAssay (Tox21).

The nature of test [1]: A CellTox Green Cytotoxicity Assay to monitor cytotoxicity in HEK293 cells - 32 hour (AID 1224881). Also: nearly all actives have a fitted effect of over 40% in size. Also: potency is read from the fitted curve at half-maximal effect. An outline of the steps:
(§1)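 Homogeneous no-lysis format: HEK293 cell suspension mixed with CellTox Green reagent, seeded, incubated 5 h at 37 C/5% CO2, then dosed by pintool with compound in DMSO.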

Test [2] in a line: A CellTox Green Cytotoxicity Assay to monitor cytotoxicity in HepG2 cells - 0 hour (AID 1224882). Also: nearly all actives have a fitted effect of over 35% in size. An outline of the steps:
(§2)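 Fluorescent DNA-binding dye, 600 HepG2 cells/well, 5 h preincubation then compound in DMSO; same plates read at 0–40 h, 37 C.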

Test [3] is described as follows: A CellTox Green Cytotoxicity Assay to monitor cytotoxicity in HepG2 cells - 32 hour (AID 1224883). Also: nearly all actives have a fitted effect of over 50% in size. Also: potency is read from the fitted curve at half-maximal effect. Put shortly:
as §2

Test [4] is described as follows: A CellTox Green Cytotoxicity Assay to monitor cytotoxicity in HEK293 cells - 8 hour (AID 1224884). Also: nearly all actives have a fitted effect of over 35% in size. Put shortly:
as §1

The nature of test [5]: qHTS RealTime-Glo MT Cell Viability Assay in HepG2 cells - 16 hour (AID 1224885). Also: nearly all actives have a fitted effect of over 50% in size. An outline of the steps:
(§3)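 Compound treatment began 5 h after plating HepG2 cells (600/well) with NanoLuc luciferase and prosubstrate. Plates stayed at 37 C for 40 h; luminescence was captured at six time points, 0 h through 40 h.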
Background: In qHTS, concentration-response curves come from the screen itself.

Test [6] can be described thus: qHTS RealTime-Glo MT Cell Viability Assay in HEK293 cells - 24 hour (AID 1224886). Also: nearly all actives have a fitted effect of over 50% in size. Also: potency is read from the fitted curve at half-maximal effect. Put shortly: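 Quantitative high-throughput screen of the Tox21 10K library in HEK293: cells and RealTime-Glo reagents plated together, compound added at 5 h, luminescence monitored through 40 h at 37 C.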
Test [7] can be described thus: qHTS RealTime-Glo MT Cell Viability Assay in HEK293 cells - 8 hour (AID 1224887). Also: top concentration of the series differs between compounds; nearly all actives have a fitted effect of over 50% in size. Put shortly: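 Measured as luminescence from the same continuously cultured HEK293 wells at successive time points (0, 8, 16, 24, 32, 40 h) after compound addition. Reagent present from seeding; dosing at 5 h; incubation 37 C.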
Test [8] is described as follows: A CellTox Green Cytotoxicity Assay to monitor cytotoxicity in HEK293 cells - 16 hour (AID 1224888). Also: nearly all actives have a fitted effect of over 35% in size. An outline of the steps:
as §1

Test [9] is described as follows: qHTS RealTime-Glo MT Cell Viability Assay in HepG2 cells - 0 hour (AID 1224889). Also: nearly all actives have a fitted effect of over 50% in size. Also: potency is read from the fitted curve at half-maximal effect. Put shortly: as §3
A short description of test [10]: A CellTox Green Cytotoxicity Assay to monitor cytotoxicity in HepG2 cells - 8 hour (AID 1224890). Also: nearly all actives have a fitted effect of over 45% in size. Put shortly: as §2
Test [11] is described as follows: qHTS assay to identify small molecule antagonists of the androgen receptor (AR) signaling pathway using the MDA cell line in the presence of 0.5 nM R1881 - cell viability counter screen (AID 1259242). Also: nearly all actives have a fitted effect of over 45% in size. Put shortly:
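Human breast carcinoma MDA-kb2 cells, cultured without CO2, receive compounds alongside 0.5 nM (final) R1881 agonist. After 16 hr at 37C, viability is taken as live-cell protease signal.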

Test [12] concerns the target Estrogen receptor (Homo sapiens) (UniProt P03372). Nature of the test: qHTS assay to identify small molecule antagonists of the estrogen receptor alpha (ER-alpha) signaling pathway using the BG1 cell line in the presence of 0.1 nM 17-beta-estradiol (AID 1259244). Also: nearly all actives have a fitted effect of over 50% in size. Also: potency is read from the fitted curve at half-maximal effect. Put shortly: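 Seeding of stripped-serum-adapted VM7Luc4E2 cells, 24 h attachment, compound transfer, then 0.1 nM final 17beta-estradiol; after 22 h incubation, ONE-Glo reagent and luminescence reading.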

Test [13] can be described thus: qHTS assay to identify small molecule phospholipidosis (PLD) inducers (AID 1259344; active = well fitted curve in the direction sought with a large enough effect; an effect the other way counts as inactive or inconclusive). An outline of the steps: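 Cells (HepG2, 900 per well) attach for 4 h, receive LipidTOX Red and compound together, incubate 24 h at 37 C, are fixed 30 min with paraformaldehyde/Hoechst, then imaged at one site per well.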
Test [14] can be described thus: qHTS assay to identify small molecule HDAC inhibitors (AID 1259364). Also: potency is read from the fitted curve at half-maximal effect.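 Also: wild-type HCT-116 cells with endogenous class I/II HDAC activity; nearly all actives have a fitted effect of over 45% in size.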 Put shortly:
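After a 2 hr compound incubation (37C, 5% CO2), HCT-116 cells seeded at 1,500/well the day before received HDAC-Glo reagent; signal read as luminescence after 30 min at room temperature.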

Test [15] can be described thus: qHTS assay to identify small molecule HDAC inhibitors - cell viability counter screen (AID 1259365). An outline of the steps: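 To flag cytotoxic hits, 1,500 wild-type HCT-116 cells per well, plated the day before, receive test compounds for 2hr at 37 C before CellTiter-Glo reagent and a luminescence read.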
Test [16] can be described thus: qHTS assay to identify small molecule agonists of the sonic hedgehog signaling (Shh) pathway - cell viability counter screen (AID 1259366). Also: nearly all actives have a fitted effect of over 50% in size. An outline of the steps:
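Fluorescence from CellTiter-Fluor reports live cells in this counter screen. NIH/3T3-derived Gli1-Luc reporter cells receive test compounds for 24hr at 37C; reagent goes in at 23hr.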

Test [17] can be described thus: qHTS assay to identify small molecule antagonists of the sonic hedgehog signaling (Shh) pathway - cell viability counter screen (AID 1259367). Also: nearly all actives have a fitted effect of over 55% in size. An outline of the steps:
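Cytotoxicity was assessed in parallel with Shh reporter activity by measuring live-cell protease fluorescence (CellTiter-Fluor) in NIH/3T3 cells stably carrying Gli1-Luc, treated with compound under conditioned medium stimulation for 23 hr plus 1 hr reagent incubation.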

A short description of test [18]: qHTS assay to identify small molecule agonists of the sonic hedgehog signaling (Shh) pathway (AID 1259368; calls by dose curve; also: nearly all actives have a fitted effect of over 15% in size; also: potency is read from the fitted curve at half-maximal effect). An outline of the steps: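 Stable NIH/3T3 Gli1-Luc reporter clone; 24 hr cpd exposure after a 4 hr settling period; luminescence endpoint.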
Test [19] concerns the target Androgen receptor (Homo sapiens) (UniProt P10275). Nature of the test: qHTS assay to identify small molecule antagonists of the androgen receptor (AR) signaling pathway using the MDA cell line in the presence of 0.5 nM R1881 (AID 1259243). An outline of the steps: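 Cells: MDA-kb2 (MMTV-luc). Stimulus: 0.5 nM R1881. Time: 16 hr, 37C, no CO2. Detection: ONE-Glo luminescence after 30 min at RT.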

A short description of test [20]: qHTS assay to identify small molecule antagonists of the estrogen receptor alpha (ER-alpha) signaling pathway using the BG1 cell line in the presence of 0.1 nM 17-beta-estradiol - cell viability counter screen (AID 1259241). Also: nearly all actives have a fitted effect of over 40% in size. Put shortly:
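CellTiter-Fluor read (30 min, 37C) on ER-alpha/ERE-luc VM7Luc4E2 cells; 22 hr compound treatment; agonist 0.1 nM E2 final; same-well multiplex.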

The structures appear in SMILES notation. “And” between values parts separate entries of the source, which are not always exact repeats. Equal values may be shown once. Inconclusive results are not listed. Where a structure was tested more than once in an assay, its records may differ in their call. The source made the active and inactive calls. Unless noted, calls follow the shape of the dose curve; as a rule, active = well fitted curve in the direction sought with a large enough effect in the repeat runs; inconclusive = weak or mixed curves; inactive = no such curve, though single readings can be large; an effect the other way counts as inactive or inconclusive.

Estrogen receptor (Homo sapiens), sequence (P03372 whole entry, looked up): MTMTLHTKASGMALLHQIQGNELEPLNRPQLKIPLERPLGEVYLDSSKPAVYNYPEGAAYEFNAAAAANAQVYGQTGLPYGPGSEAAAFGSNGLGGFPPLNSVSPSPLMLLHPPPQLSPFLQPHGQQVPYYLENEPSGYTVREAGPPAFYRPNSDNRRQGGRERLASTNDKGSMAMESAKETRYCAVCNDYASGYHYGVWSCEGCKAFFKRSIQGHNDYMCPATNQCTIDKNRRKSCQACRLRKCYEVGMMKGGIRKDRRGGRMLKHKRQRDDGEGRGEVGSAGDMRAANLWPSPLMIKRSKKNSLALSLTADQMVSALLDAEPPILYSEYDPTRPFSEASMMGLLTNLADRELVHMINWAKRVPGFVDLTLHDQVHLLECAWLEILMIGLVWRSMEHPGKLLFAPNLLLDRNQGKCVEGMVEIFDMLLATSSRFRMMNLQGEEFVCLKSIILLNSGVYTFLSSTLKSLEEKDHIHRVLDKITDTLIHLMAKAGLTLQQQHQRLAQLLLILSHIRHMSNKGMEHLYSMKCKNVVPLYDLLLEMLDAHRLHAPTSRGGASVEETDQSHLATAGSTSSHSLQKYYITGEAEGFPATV
Androgen receptor (Homo sapiens), sequence (P10275 whole entry, looked up): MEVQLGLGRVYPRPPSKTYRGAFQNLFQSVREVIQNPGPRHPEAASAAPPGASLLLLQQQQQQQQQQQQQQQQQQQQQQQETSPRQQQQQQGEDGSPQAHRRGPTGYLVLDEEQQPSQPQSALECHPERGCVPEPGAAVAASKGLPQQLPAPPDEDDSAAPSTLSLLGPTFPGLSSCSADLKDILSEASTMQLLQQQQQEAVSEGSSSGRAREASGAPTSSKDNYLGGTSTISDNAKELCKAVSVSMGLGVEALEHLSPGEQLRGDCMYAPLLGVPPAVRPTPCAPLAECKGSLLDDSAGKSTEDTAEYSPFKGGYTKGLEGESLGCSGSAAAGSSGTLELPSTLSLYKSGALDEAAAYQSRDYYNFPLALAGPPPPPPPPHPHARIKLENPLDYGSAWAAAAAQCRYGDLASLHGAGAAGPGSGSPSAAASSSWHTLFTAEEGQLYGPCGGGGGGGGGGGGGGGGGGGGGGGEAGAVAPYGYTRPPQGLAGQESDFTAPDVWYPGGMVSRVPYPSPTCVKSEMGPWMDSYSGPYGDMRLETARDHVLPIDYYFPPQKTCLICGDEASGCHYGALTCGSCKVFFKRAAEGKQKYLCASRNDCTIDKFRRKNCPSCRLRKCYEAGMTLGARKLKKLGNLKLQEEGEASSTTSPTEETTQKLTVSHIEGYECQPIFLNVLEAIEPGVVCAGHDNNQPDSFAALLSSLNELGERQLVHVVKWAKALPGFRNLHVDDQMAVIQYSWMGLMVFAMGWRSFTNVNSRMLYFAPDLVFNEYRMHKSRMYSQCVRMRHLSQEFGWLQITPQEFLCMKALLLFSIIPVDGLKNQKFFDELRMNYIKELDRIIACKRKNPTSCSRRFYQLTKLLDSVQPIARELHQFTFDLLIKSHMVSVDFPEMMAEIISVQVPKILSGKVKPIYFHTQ

Take `CC(=O)O[C@]1(C(C)=O)CC[C@H]2[C@@H]3C=C(C)C4=CC(=O)CC[C@]4(C)[C@H]3CC[C@@]21C`: the Potency result in [1], in test [2], in [3], in [4], in test [5] and in [7] was “inactive” in each case. The Potency result in test [8], in test [10], in test [11], in [12], in test [13] and in test [14] was “inactive” throughout. For the same compound, the Potency result in [16], in [17] and in test [18] was “inactive” each time. Moreover, the Potency in test [6] is 19.5 µM (active); in [9], 347 nM (active) and 952 nM (active). For the same compound, the call in test [15] was inactive.

Turning to `CC(=O)Oc1ccc(C(c2ccc(OC(C)=O)cc2)c2ccccn2)cc1`, the Potency result in [1], in test [2], in test [3], in test [4], in [5] and in test [6] was “inactive” in each case. Besides, the Potency entry in test [7], in [8], in test [9], in test [10], in test [11] and in test [13] was “inactive” throughout. In addition, the Potency result in test [14], in test [16], in test [17] and in test [18] was “inactive” each time. In addition, the Potency is 171 nM (active) and 1.19 µM (active) in [19]; 54.2 nM (active) and 944 nM (active) in [12]. In test [15], the result was inactive.

As for `C=CC(C)(O)CCC=C(C)C` (configuration not stated), the Potency entry in [1], in test [2], in test [3], in test [4], in test [5] and in [6] was “inactive” each time. In addition, the Potency result in [7], in test [8], in test [9], in [10], in test [20] and in test [11] was “inactive” in each case. For the same compound, the Potency result in [14], in test [16], in test [17] and in test [18] was “inactive” in each case. For the same compound, the compound was classed as inactive in test [15].

In the case of `C=C[Si](OCCOC)(OCCOC)OCCOC`, the Potency entry in test [1], in [2], in [3], in [4], in test [5] and in test [6] was “inactive” in each case. For the same compound, the Potency entry in [7], in test [8], in test [9], in test [10], in test [20] and in test [11] was “inactive” in each case. The Potency result in test [12], in test [14], in test [16], in test [17] and in test [18] was “inactive” throughout. Further, the compound was called inactive in [15].

Take `CCCN1C=CN(C)C1`: the Potency result in test [1], in test [2], in test [3], in [4], in test [5] and in test [6] was “inactive” each time. For the same compound, the Potency entry in [7], in test [8], in test [9], in [10], in test [11] and in test [12] was “inactive” throughout. Further, the Potency entry in [14], in test [16] and in [18] was “inactive” each time. In [15], the result was inactive.

In the case of `Nc1ccc2c(c1)C(=O)c1ccccc1C2=O`, the Potency result in test [1], in test [2], in test [3], in test [4], in test [5] and in test [6] was “inactive” throughout. In addition, the Potency result in test [8], in test [9], in [10], in test [20], in test [11] and in test [12] was “inactive” in each case. Moreover, the Potency entry in test [16] and in test [17] was “inactive” throughout. Also, the Potency in test [14] is 951 nM (active) and 770 nM (active); in test [18], 0.864 µM (active). Besides, in [15], the result was inactive.

For the compound `Cc1ccc([N+](=O)[O-])c(C)c1`, the Potency is 30.9 µM (active) and inactive in test [1]; 17.4 µM (active) and inactive in test [3]; 38.9 µM (active) and inactive in test [6]; 6.11 µM (active) and inactive in [12]. For the same compound, the Potency result in test [2], in [4], in test [5], in test [7], in test [8] and in test [9] was “inactive” each time. Also, the Potency entry in test [10], in [20], in test [11], in [14], in test [16] and in test [18] was “inactive” throughout. Besides, the outcome in [15] was inactive.
